{"source": "PubChem BioAssay (NCATS)", "note": "Inconclusive results are not listed. Values without a mark were called inactive. Calls come from the whole dose curve; as a rule, active = well fitted inhibition curve with a large enough effect; inconclusive = small, poorly fitted or top-dose-only effect; inactive = no such curve, though single readings can be large or run the other way.", "data": [{"test": "qHTS assay for measurement of the activity of small molecule inhibitors on Zika virus induced Caspase-3 activity in human iPSC derived neural progenitor cells (hNPCs) (AID 1224857); note: % of control where 0% means no effect; nearly all actives have a fitted effect of over 65% in size", "conditions": "hNPCs ZIKV-induced caspase-3/7, Caspase-Glo luminescence, 6 h; series mostly up to 45.7 µM; activity change, negative = inhibition: at the top concentration", "in_short": "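Caspase-3/7 induction by a 6-hour ZIKV infection was quantified with a luminescent Caspase-Glo 3/7 reagent incubated 30 minutes at room temperature. Compounds were preincubated with hNPCs for 1 hour; inhibition was calculated against uninfected and infected control wells.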", "values": [{"compound": "COc1ccc(C(=O)NCc2ccc(OCCN(C)C)cc2)cc1OC", "activity change, negative = inhibition": "1.1%"}, {"compound": "COc1ccccc1OCC(O)CO", "note": "(stereo not drawn)", "activity change, negative = inhibition": "4.81%"}, {"compound": "Cc1[nH]c(C)c(Cl)c(=O)c1Cl", "activity change, negative = inhibition": "-5.48% [at 20.5 µM]"}, {"compound": "CCN[C@H]1CN(CCCOC)S(=O)(=O)c2sc(S(N)(=O)=O)cc21", "activity change, negative = inhibition": "3.03%"}, {"compound": "C[C@]1(Cn2ccnn2)[C@H](C(=O)O)N2C(=O)C[C@H]2S1(=O)=O", "activity change, negative = inhibition": "-15.2%"}, {"compound": "CC(C)NC[C@@H](O)COc1ccc(CC(N)=O)cc1", "activity change, negative = inhibition": "-8.75%"}, {"compound": "NC(=O)NC1NC(=O)NC1=O", "note": "(stereo not drawn)", "activity change, negative = inhibition": "-11.8%"}, {"compound": "CC(=O)OCC(=O)[C@@]1(O)CC[C@H]2[C@@H]3CCC4=CC(=O)C=C[C@]4(C)[C@@]3(F)[C@@H](O)C[C@@]21C", "activity change, negative = inhibition": "18%"}, {"compound": "O=C(/C=C/c1ccc(O)c(O)c1)O[C@@H]1C[C@@](OC(=O)/C=C/c2ccc(O)c(O)c2)(C(=O)O)C[C@@H](O)[C@@H]1O", "activity change, negative = inhibition": "-1.12%"}, {"compound": "Nc1ncnc(Nc2ccccc2)n1", "activity change, negative = inhibition": "-5.02%"}, {"compound": "CCCCCCCC(=O)OCC(COC(=O)CCCCCCC)OC(=O)CCCCCCC", "activity change, negative = inhibition": "8.2%"}, {"compound": "CCOC(N)=O", "activity change, negative = inhibition": "-0.0523%"}, {"compound": "Cc1cc(-n2nc3ccc(Cl)cc3n2)c(O)c(C(C)(C)C)c1", "activity change, negative = inhibition": "-8.69%"}, {"compound": "Cc1c(I)c(=O)n(-c2ccccc2)n1C", "activity change, negative = inhibition": "-2.69%"}, {"compound": "CC(=O)N[C@@H](Cc1ccc(O)cc1)C(=O)O", "activity change, negative = inhibition": "-7.95%"}, {"compound": "C[C@@H](N)C(=O)O", "activity change, negative = inhibition": "-9.07%"}, {"compound": "CC(C)C[C@@H](N)C(=O)O", "activity change, negative = inhibition": "102% [at 20.5 µM]"}, {"compound": "CC(C)(C)NCC(O)COc1cccc2c1CCC(=O)N2", "note": "(stereo not drawn)", "activity change, negative = inhibition": "-0.472%"}, {"compound": "CC1(C)S[C@@H]2[C@H](N=CN3CCCCCC3)C(=O)N2[C@H]1C(=O)O", "activity change, negative = inhibition": "-1.21%"}, {"compound": "CC(C)=CCC[C@@](C)(O)[C@H]1CC=C(C)CC1", "activity change, negative = inhibition": "18.2%"}, {"compound": "CC(=O)[C@@]1(O)CC[C@H]2[C@@H]3C[C@H](C)C4=CC(=O)C=C[C@]4(C)[C@@]3(F)[C@@H](O)C[C@@]21C", "activity change, negative = inhibition": "4.96%"}, {"compound": "Nc1ncnc2c1ncn2[C@@H]1O[C@H](COP(=O)(O)O)[C@@H](O)[C@H]1O", "activity change, negative = inhibition": "3.7%"}, {"compound": "CC[C@H](C)[C@H](N)C(=O)O", "activity change, negative = inhibition": "-3.93%"}, {"compound": "C[N+](C)(C)CC(O)CC(=O)[O-]", "note": "(stereo not drawn)", "activity change, negative = inhibition": "9%"}, {"compound": "O=c1[nH]c2cc(C(F)(F)F)c(N3CCOCC3)cc2n(CP(=O)(O)O)c1=O", "activity change, negative = inhibition": "-1.69%"}, {"compound": "CC(=O)OC[C@H]1O[C@@](COC(C)=O)(O[C@H]2O[C@H](COC(C)=O)[C@@H](OC(C)=O)[C@H](OC(C)=O)[C@H]2OC(C)=O)[C@@H](OC(C)=O)[C@@H]1OC(C)=O", "activity change, negative = inhibition": "27%"}, {"compound": "C/C(=C(\\CCO)SS/C(CCO)=C(\\C)N(C=O)Cc1cnc(C)nc1N)N(C=O)Cc1cnc(C)nc1N", "activity change, negative = inhibition": "-24.2%"}, {"compound": "O=C(NCCCN1CCOCC1)c1ccc(Cl)cc1", "activity change, negative = inhibition": "19%"}, {"compound": "NCc1ccc(S(N)(=O)=O)cc1", "activity change, negative = inhibition": "-5.25%"}, {"compound": "CCCCCCCCCCCCCCCCC(C(=O)O)C(O)(CC(=O)O)C(=O)O", "note": "(stereo not drawn)", "activity change, negative = inhibition": "2.21%"}, {"compound": "Cc1c(NC(=O)c2cccnc2)c(=O)n(-c2ccccc2)n1C", "activity change, negative = inhibition": "-10.2%"}, {"compound": "C[N+](C)(C)CC[N+]1(C)Cc2c(Cl)c(Cl)c(Cl)c(Cl)c2C1", "activity change, negative = inhibition": "-9.19%"}, {"compound": "O=C1c2ccccc2S(=O)(=O)N1CCCCN1CCN(c2ncccn2)CC1", "activity change, negative = inhibition": "0.136%"}, {"compound": "c1ccc2[nH]ccc2c1", "activity change, negative = inhibition": "22.6%"}, {"compound": "CCCCCCCCCCC(CO)CCCCCCCC", "note": "(stereo not drawn)", "activity change, negative = inhibition": "-8.59%"}, {"compound": "O=C(O)CCCc1ccccc1", "activity change, negative = inhibition": "2.94%"}, {"compound": "CNc1c2c(nn1C)CCCC2", "activity change, negative = inhibition": "-7.43%"}, {"compound": "CCCNC(C)C(=O)Nc1c(C)csc1C(=O)OC", "note": "(stereo not drawn)", "activity change, negative = inhibition": "-4.74%"}]}]}
